For the test, the target named is CHRNE. Nature of the test: pooled miR-30 sensor sort-seq; sequence = guide strand. The conditions noted are these: shRNA.
The sequence TTCAGTATCAGCTCCTCCGCGC had a sensor-assay potency score (higher = more potent) of -0.412.
As for ATGACGAAAATAAGGAACCTGC, the sensor-assay potency score (higher = more potent) was -1.05.
Consider TCTTGTTGATGGTCTTGCCGTC, for which the sensor-assay potency score (higher = more potent) worked out at 0.0404.
With TTGTTTTCCAGCACAATCTCTG the figure was -0.404.
Next, TTAATGACGTAGAAGAGCGGCT: -0.711; TAGAAGAGCGGCTTCCGGCGGA: 0.192; TAGTGGTGAGAGTCTCCTCTTT: -0.541.
Next, TCAAACACGAGCTCGCTCCGTG: -0.0514; TTCACGGCATCCACACAGCAGC: -0.899.
On to TTCCAGCACAATCTCTGGCAGC, for which the sensor-assay potency score (higher = more potent) was -0.813.
With TTGCCGTCGTTGTCTACGGCAA the figure was -1.16; with ATCTTGTTGATGGTCTTGCCGT, -1.25; with TAATCCTGCCAATCGATTCCAA, -0.67.
With TCGATCTTGTTGATGGTCTTGC the figure was 0.161.
The sequence ATAGTTGTTGAAGAGATGGTGA had a sensor-assay potency score (higher = more potent) of 0.0987.
For TATACCCCCAAAGTCGTCCTTG, the sensor-assay potency score (higher = more potent) is -0.579.
With TTGCTTTCTGTCAGTACTGTAG the figure was -0.702.

For the origin of these results see the OligoGym collection.
Note: reference of the scale not given here.
